Yeast superoxide: lowers age-related superoxide in aged yeast cells. S. cerevisiae aged cells, superoxide DHE fluorescence; active compounds read low. superoxide response (% of plate mean), % at 10 µM. 330,000 compounds, 0.18% hits. AID 2690;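 active = superoxide response under a set limit, about three screen SD below normal, cut at about 65% in these data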;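 note: yeast aged for seven days with compound at 30 °C before DHE staining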
A3A deaminase: inhibitors of human APOBEC3A DNA deaminase; P31941; recombinant A3A, FAM/TAMRA ssDNA deamination fluorescence; inhibition, % at 20 µM; 330,000 compounds, 0.41% hits; AID 493011;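 active = at least 40% inhibition at 20 µM here, with at most 30% in a related deaminase screen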
APOBEC3G inh: APOBEC3G (human) deaminase inhibition | Q9HC16 | recombinant A3G, ssDNA deamination FAM/TAMRA fluorescence | inhibition, % at 20 µM | 330,000 compounds, 0.28% hits | AID 493012;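 active = inhibition of at least 40% at 20 µM, with no more than 30% in the related APOBEC3A deaminase screen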
Target sequence (Q9HC16 whole entry, looked up): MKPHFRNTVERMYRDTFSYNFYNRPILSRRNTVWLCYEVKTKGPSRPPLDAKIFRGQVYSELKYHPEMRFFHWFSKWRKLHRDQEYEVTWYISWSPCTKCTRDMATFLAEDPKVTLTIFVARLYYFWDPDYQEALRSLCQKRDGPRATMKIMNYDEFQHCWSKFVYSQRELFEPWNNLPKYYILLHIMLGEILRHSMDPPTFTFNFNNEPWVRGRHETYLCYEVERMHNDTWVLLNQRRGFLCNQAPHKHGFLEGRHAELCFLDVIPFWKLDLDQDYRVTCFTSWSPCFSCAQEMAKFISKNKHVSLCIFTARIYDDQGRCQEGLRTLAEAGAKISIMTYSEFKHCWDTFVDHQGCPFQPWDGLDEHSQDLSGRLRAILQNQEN
PfG6PD inh: PfG6PD (Plasmodium falciparum) enzyme inhibition; inhibition, % at 20 µM; 350,000 compounds, 0.78% hits; PfGluPho enzyme, NADPH resazurin-diaphorase fluorescence;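 active = inhibition reaching at least a set limit at 20 µM in the primary screen, cut at about 59% in these data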
PfM18AAP inh: PfM18AAP enzyme inhibition | recombinant PfM18AAP, H-Glu-NHMec fluorogenic cleavage | inhibition, % at 7.35 µM | 290,000 compounds, 1.2% hits | AID 1822;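 active = inhibition above the campaign mean inhibition over all tested compounds plus 3 SD, cut at about 28% in these data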
APOBEC3G confirm: confirmation of human APOBEC3G DNA deaminase inhibitors; shares compounds with APOBEC3G inh; recombinant A3G ssDNA deaminase, UDG/FAM-TAMRA fluorescence; inhibition, % at 20 µM; 890 compounds, 72% hits; AID 493152;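 active = inhibition reaching a set limit in any replicate at 20 µM, the limit being 80% of the first screen's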
UDG A3G counter: inhibits E. coli UDG, flagging false APOBEC3G inhibitors. shares compounds with APOBEC3G inh. UDG counterscreen, FAM/TAMRA oligo fluorescence. inhibition, % at 20 µM. 710 tested, under 10 active. AID 504715;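 active = compounds giving 40% or more inhibition at 20 µM in any one of the three replicates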;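 note: inhibitors lower the FAM signal released by uracil excision and alkaline cleavage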
Target sequence (P12295 whole entry, looked up): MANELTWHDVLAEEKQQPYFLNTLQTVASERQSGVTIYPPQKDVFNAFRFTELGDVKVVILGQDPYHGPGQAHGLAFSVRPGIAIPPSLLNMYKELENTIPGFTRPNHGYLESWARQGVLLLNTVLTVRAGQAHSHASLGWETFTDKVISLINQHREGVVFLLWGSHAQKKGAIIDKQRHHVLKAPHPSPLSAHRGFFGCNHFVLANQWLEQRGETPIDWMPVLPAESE
Each line names hits and unclear results; the compound was inactive in the other large screens (follow-up assays come after a bar, where shown). The list is not random: actives were taken first. Their share in the collection is about 2.4%.

S=c1[nH]nc(COc2ccccc2)n1/N=C/c1ccccn1	APOBEC3G inh 54.9 | APOBEC3G confirm 85.9 | UDG A3G counter inactive
CCc1cc(/C(Cc2ccccn2)=N\Nc2ccccc2)c(O)cc1O	APOBEC3G inh 41.7 | APOBEC3G confirm inactive | UDG A3G counter inactive
Cc1ccccc1OCC(=O)Nc1ccc2c(c1)C(=O)N(CCC(=O)O)C2=O	none
COc1ccc(N=c2ssnc2Cl)cc1	APOBEC3G inh 70, PfG6PD inh 83 | APOBEC3G confirm 79 | UDG A3G counter inactive
CCn1c(-c2cccc(S(=O)(=O)N3CCCC3)c2)n[nH]c1=S	APOBEC3G inh 51 | APOBEC3G confirm 27 | UDG A3G counter inactive
S=c1[nH]nc(NCCCN2CCOCC2)s1	APOBEC3G inh 44.2 | APOBEC3G confirm 46.8 | UDG A3G counter inactive
COc1ccc2c(C)cc3n[nH]c(=S)n3c2c1	APOBEC3G inh 52 | APOBEC3G confirm 87 | UDG A3G counter inactive
O=C(Nc1ccc(F)cc1)Nc1ccc([N+](=O)[O-])cn1	none
Cc1cc(-c2ccco2)c(C#N)c2nc3ccccc3n12	APOBEC3G inh 53 | APOBEC3G confirm 47
COc1cc(NC(=O)c2ccccc2)c(C)cc1NC(=O)CC(CC(=O)O)c1ccccc1 (stereo unspecified)	none
CCOP(=O)(OCC)C1NC(=O)N(c2ccccc2)C1=O (stereo unspecified)	none
Cc1c(O)cc2c(c1O)C(=O)CC(c1ccc(O)cc1)O2 (stereo unspecified)	APOBEC3G inh 56 | APOBEC3G confirm 69
Cc1nnsc1C(=O)NNc1ccc(C(C)C)cc1	none
O=C(CCC(=O)OCC(=O)c1ccc(Cl)cc1Cl)Nc1cccc2cccnc12	APOBEC3G inh 54 | APOBEC3G confirm inactive | UDG A3G counter inactive
O=C(CSc1nnc(-c2ccccc2F)n1C1CC1)N1CCCC1	none (no result: Yeast superoxide, A3A deaminase, APOBEC3G inh, PfM18AAP inh)
CC(C)c1ccc(NC(=O)c2ccc(NC3=NC4CS(=O)(=O)CC4S3)cc2)cc1 (stereo unspecified)	none
COc1cc(C(=O)OCC(=O)N2CCC(Cc3ccccc3)CC2)cc(OC)c1OC	none (no result: PfM18AAP inh)
C#CCOCCOCCOCCNc1nc(N2CCN(C(=O)[C@H](CCCCN)n3cc(CC(C)O)nn3)CC2)nc(N2CCN(C(=O)[C@H](Cc3ccc(O)cc3)n3cc(CCO)nn3)CC2)n1 (stereo partly specified)	none (no result: Yeast superoxide, A3A deaminase, APOBEC3G inh, PfM18AAP inh)
Cc1cc(Oc2cccc3c2S(=O)(=O)N(C2CCCC2)CC(COCc2ccccc2)O3)cc(C)c1C (stereo unspecified)	none (no result: Yeast superoxide, A3A deaminase, APOBEC3G inh, PfM18AAP inh)
CCn1c(-c2cccc(Br)c2)n[nH]c1=S	APOBEC3G inh 47 | APOBEC3G confirm 63 | UDG A3G counter inactive
CCCCn1c(N)c(N(CC(C)C)C(=O)C2CCN(S(=O)(=O)c3ccc(C)c(C)c3)CC2)c(=O)[nH]c1=O	none
CC(C)Cn1c(-c2cccc(S(=O)(=O)N3CCOCC3)c2)n[nH]c1=S	APOBEC3G inh 44 (no result: PfM18AAP inh) | APOBEC3G confirm 69 | UDG A3G counter inactive
Cc1cccc(NC(=O)C2CCCN(c3ncnc4c3nc3n4CCCCC3)C2)n1 (stereo unspecified)	none
O=S(=O)(c1c(F)cccc1F)N1CCCC2CCCCC21 (stereo unspecified)	APOBEC3G inh 53 (no result: PfM18AAP inh) | APOBEC3G confirm inactive | UDG A3G counter inactive
COc1ccc(/C=N/NC2=NS(=O)(=O)c3ccccc32)cc1OC	none
COc1ccc(-c2n[nH]c(=S)n2-c2cc(OC)ccc2OC)cc1	none
Cc1nn(C(=O)c2nn(C)cc2[N+](=O)[O-])c(C)c1Br	none
Cc1cc(C)c2cc(C)c3nnc(SCC(=O)NCc4ccc5c(c4)OCO5)n3c2c1	none
CC1=CC(C)(C)Nc2ccc(OC(=O)C(Cc3ccccc3)N3C(=O)c4ccccc4C3=O)cc21 (stereo unspecified)	none
COC(=O)c1c(C)n(-c2ccc(C)cc2)c2ccc(O)cc12	none
CC(C)C(=O)NC(c1cccs1)c1cc([N+](=O)[O-])c2cccnc2c1O (stereo unspecified)	APOBEC3G inh 53.6 | APOBEC3G confirm 12.8 | UDG A3G counter inactive
Cc1ccn2c(C(=O)c3ccc(Cl)cc3)cnc2c1	APOBEC3G inh 46 | APOBEC3G confirm inactive
Cc1cccc(NC(=O)C(Cc2ccccc2)c2nn[nH]n2)c1C (stereo unspecified)	none
CCc1n[nH]c(=S)n1/N=C/c1ccc(N(CC)CC)cc1	APOBEC3G inh 46.5 | APOBEC3G confirm 48.5 | UDG A3G counter inactive
O=C(C1CCN(c2ncnc3c2nc2n3CCCCC2)CC1)N1CCN(c2ccccc2F)CC1	APOBEC3G inh 46 | APOBEC3G confirm inactive
COc1cc(N2C(=O)C=CC2=O)c(OC)cc1Cl	APOBEC3G inh 43.4, PfG6PD inh 72.1 | APOBEC3G confirm 54.2 | UDG A3G counter inactive
O=C(COC(=O)CCc1ccc(S(=O)(=O)N2CCOCC2)cc1)Nc1ccccc1OC(F)F	none (no result: PfM18AAP inh)
COCCn1c(C)cc(C(=O)CSc2nc(C)c(C)c(C)n2)c1C	none
CC/C(=N/Nc1cccc(C)c1)c1cnnc(SC)n1	APOBEC3G inh 46 | APOBEC3G confirm inactive
Cc1ccc(C)c(N(CC(=O)NN=C2CCN(C)CC2)S(=O)(=O)c2ccccc2)c1	APOBEC3G inh 51.1 | APOBEC3G confirm inactive | UDG A3G counter inactive
O=C(Cn1c(=O)oc2ccccc21)Nc1n[nH]c(=S)s1	APOBEC3G inh 81 | APOBEC3G confirm 90 | UDG A3G counter inactive
C=C(C)C(=O)Nc1cccc(C2=NOC3(C2)C[C@@H](C(N)=O)N(C(=O)C2(C)CC2)C3)c1 (stereo partly specified)	APOBEC3G inh 88.7 (no result: PfM18AAP inh) | APOBEC3G confirm 93.8
COc1cc(CN2CCNC(=O)C2CC(=O)N(C)CCN2CCOCC2)cc(OC)c1 (stereo unspecified)	none (no result: Yeast superoxide)
Cc1cnc(C(=O)OCc2nc3ccsc3c(=O)[nH]2)cn1	none (no result: PfM18AAP inh)
CSC1=NSC2=NC(=O)/C(=C\c3coc4ccccc4c3=O)C(=N)N12	none (no result: A3A deaminase, APOBEC3G inh)
COc1ccc(N(C)C(=O)C2CCN(S(=O)(=O)c3cccc4nonc34)CC2)cc1	none
NNC(=O)CN1C(c2cccc(Cl)c2)=Nc2ccc(Br)cc2C1c1ccccc1 (stereo unspecified)	none
NC(=O)c1c(NC(=O)C2CCCO2)sc2c1CCCC2 (stereo unspecified)	APOBEC3G inh 40 | APOBEC3G confirm inactive
Fc1ccc2[nH]c3c(NCc4ccccc4)ncnc3c2c1	none
O=c1c2ccccc2sn1-c1ccc(F)cc1	APOBEC3G inh 86, PfG6PD inh 113 (no result: PfM18AAP inh) | APOBEC3G confirm 80 | UDG A3G counter inactive
O=C(Nc1ccccc1NC(=O)c1ccccc1Cl)c1ccccc1Cl	none
CC(=O)Nc1ccc(S(=O)(=O)NNC(=O)c2cccc(Cl)c2)cc1	APOBEC3G inh 76 | APOBEC3G confirm inactive
Cn1c2c(c(=O)n(C)c1=O)C(C(F)(F)F)(C(F)(F)F)N=C(c1ccccc1Cl)N2	none
CC(=O)Nc1ccc(C(=O)COC(=O)c2cccs2)c(F)c1	none (no result: PfM18AAP inh)
S=C(Nc1ccc(-c2nc3ccccc3[nH]2)cc1)Nc1cccnc1	none
CCn1c(C)c(CS(=O)(=O)c2ccccc2)[nH]c1=O	APOBEC3G inh 49.4 | APOBEC3G confirm 87.0 | UDG A3G counter inactive
O=C(NCc1cccnc1)C(=O)NCC(c1ccco1)N1CCN(c2ccc(F)cc2)CC1 (stereo unspecified)	APOBEC3G inh 42 | APOBEC3G confirm inactive | UDG A3G counter inactive

Assay outcomes from PubChem BioAssay.
